Bioassay records from PubChem BioAssay.
HSF1 inhib: HSF1 inhibitors in luciferase reporter cells, primary screen, cell-based, NIH3T3, luminescence; activity change, negative = inhibition, % at 7.5 µM (by protocol); 300,000 compounds, 0.77% hits; NIH3T3-HGL HSE-luciferase, MG132-induced, luminescence 8 h; active compounds read low;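 active means more than half of replicate wells show activity change below -50%, luminescence cut by over half; inconclusive means some wells, but at most half, below -50%; inactive means no replicate well below -50%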;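 further: luciferase reports HSF-1 transcriptional activity via heat shock element; 0% = median of DMSO wells and -100% = zero luminescence signal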
AHR act: AHR activators, primary screen, cell-based, luminescence, luciferase reporter, human | AHR-responsive luciferase reporter cells | 320,000 compounds, 2.5% hits | activation, % at 5 µM; in the data active means activation above about 47%;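 further: 0% = vehicle wells and 100% = reference agonist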
DAX1 inh: DAX1 (NR0B1) inhibitors, primary screen, cell-based, HEK293, Gal4-DAX1, luciferase luminescence | AID 504766, 2011 | Nuclear receptor subfamily 0 group B member 1 (Homo sapiens), P51843 | inhibition, % at 6.75 µM | HEK293 Gal4-DAX1 luciferase reporter | 340,000 compounds, 0.99% hits;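 active means inhibition above the mean over all tested compounds plus 3 SD, cut at about 4.2% in these data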;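 further: 0% = DAX1-transfected cells with DMSO and 100% = empty-vector control cells with DMSO; inhibition shows as a rise in luminescence from relieved DAX1 repression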
Target sequence (P51843 207-470 limits assumed): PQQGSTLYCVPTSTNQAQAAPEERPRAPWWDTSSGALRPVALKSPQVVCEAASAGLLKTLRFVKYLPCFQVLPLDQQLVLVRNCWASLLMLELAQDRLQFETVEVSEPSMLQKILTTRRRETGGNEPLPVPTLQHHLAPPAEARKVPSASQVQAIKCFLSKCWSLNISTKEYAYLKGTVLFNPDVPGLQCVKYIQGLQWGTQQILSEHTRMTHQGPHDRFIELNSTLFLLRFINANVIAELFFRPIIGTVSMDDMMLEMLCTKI
HSF-1 act: HSF-1 activators, primary screen, NIH3T3-HGL cells, MG132 stress, luminescence, single point. NIH3T3-HGL HSF-1 luciferase reporter, 8 h; 100% = twice DMSO control signal. activation, % at 9 µM. 300,000 compounds, 1.7% hits. AID 504408, 2011;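 active means mean replicate activation of at least 50% with a set share of replicates each reaching 50%; inconclusive means only one of those two conditions met; inactive means mean below 50% and too few replicates reaching it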;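 further: 0% = median of the neutral control wells and 100% = twice that signal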
FXN GAA850 act: FXN promoter activators, primary screen, cell-based, luciferase luminescence, HEK293 lucGAA850 | HEK293 lucGAA850 FXN promoter luciferase reporter, 24 h; percent of 10 µM SAHA response | 360,000 compounds, 0.56% hits | activation, % at 6 µM;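 active means activation above the average of all compounds screened plus 3 SD, cutoff fixed separately per campaign, cut at about 7.5% in these data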;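 further: 0% = DMSO wells and 100% = 10 µM SAHA wells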
AHR act confirm: AHR activators, confirmation, cell-based, luminescence, luciferase reporter, human; activation, % at 9 µM; 2,300 compounds, 87% hits; human cells, AHR-responsive luciferase reporter; shares compounds with AHR act; in the data active means activation above about 49%;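 further: HepG2 hepatoma cells carrying a DRE-driven firefly luciferase reporter; 0% = vehicle wells and 100% = reference agonist wells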
PXR act counter: human PXR activators, counter-screen for AHR activator project, cell-based, luciferase luminescence; activation, % at 11.6 µM; cell-based PXR reporter; shares compounds with AHR act; 2,300 compounds, 88% hits; in the data active means activation above about 11%;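 further: human hepatoma DPX-2 cells expressing full-length human PXR; 0% = DMSO and 100% = reference agonist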
The depositor's hits bear a star; ? = inconclusive; / = no result given. A selection: hits, their analogues and other compounds. The true share with any hit is near 5.4%.

SMILES	HSF1 inhib	AHR act	DAX1 inh	HSF-1 act	FXN GAA850 act	AHR act confirm	PXR act counter
O=C1CCC(C2CCc3cc(O)ccc3C2)C1 (stereo unspecified)	/	/	0	/	1	/	/
N#Cc1cccc2c1-c1ccccc1/C2=N/NC(N)=S	-3	139*	-1	4	2	117*	44*
c1ccc(-c2n[nH]c(-c3ccccn3)n2)cc1	9	90*	1	12	4	81*	24*
Cc1c(NC(=O)COC(=O)CCc2c[nH]c3ccccc23)c(=O)n(-c2ccccc2)n1C	-2	-1	1	-14	0	/	/
O=C(Nc1ccc(F)cc1)C1CCN(S(=O)(=O)c2cccc3nonc23)CC1	1	0	0	15	-1	/	/
COc1ccc(-c2noc(COc3ccc4c(c3)OCO4)n2)cc1	-4	0	-1	-6	0	/	/
Cc1cc2c(NC3CCCCC3)ncnc2s1	-1	/	-1	8	2	/	/
C=CCn1c(=O)c(C(=O)NC2CC2)c(O)c2cc(OC)c(OC)cc21	-4	102*	-1	-6	1	44	30*
Cc1cccc(N(C)C(=O)CCS(=O)(=O)c2cc3c(cc2Cl)NC(=O)CO3)c1	-3	1	0	-13	0	/	/
CCOC(=O)N1CCN(CCC(=O)Nc2ccccc2OC)CC1	0	-1	0	-7	0	/	/
Cc1cc(C(=O)N(C)Cc2ccc(Br)cc2)no1	2	4	0	14	0	/	/
COc1ccc(S(=O)(=O)Cc2ccc(C(=O)NC3CCC(C)CC3)o2)cc1 (stereo unspecified)	-2	-1	1	0	1	/	/
CCn1c2ccccc2c2nc3cc(OC)c(OC)cc3nc21	18	115*	2	2	2	96*	63*
COc1ccc(C(=O)C2CC2)cc1	/	/	2	/	2	/	/
Nc1ccccc1C#Cc1ccc2[nH]ccc2c1	-1	94*	7.2*	-6	4	120*	24*
Cc1ccc(C(=O)N/N=C/c2ccc(-c3ccccc3[N+](=O)[O-])o2)cn1	15	93*	1	34	1	109*	16*
CN1CCN(CC(=O)Nc2c(C(=O)c3ccccc3)oc3ccccc23)CC1	-2	79*	-1	3	0	61*	20*
Nc1ccc2nc(-c3ccccc3)cnc2c1	13	4	3	7	4	/	/
Cc1ccc(C)c(CSc2nnc(-c3ccccn3)n2N)c1	-4	12	-1	-2	0	/	/
CCCCn1c(SCC(=O)NC2CC2)nc2ccccc2c1=O	1	28	2	-14	2	/	/
Cc1cc(C(=O)Nc2ccc3c(c2)OCO3)cs1	26	130*	3	37	4	90*	43*
O=C(CNC(=O)c1ccccc1F)N/N=C/c1cn[nH]c1-c1ccccc1	-1	140*	-1	2	1	92*	19*
C(=C\c1nc(N2CCCC2)c2ccccc2n1)/c1ccccc1	18	162*	-1	33	6	145*	45*
C[C@@H]1CN([C@H](C)CO)S(=O)(=O)c2ccc(Br)cc2O[C@@H]1CN(C)Cc1ccc(C(=O)O)cc1	/	/	1	/	1	/	/
Nc1c(Cl)cc(C2=NCCn3nc4cc([N+](=O)[O-])ccc4c32)cc1Cl	/	118*	1	/	3	104*	54*
SMILES	HSF1 inhib	AHR act	DAX1 inh	HSF-1 act	FXN GAA850 act	AHR act confirm	PXR act counter
Cc1ccc(NC(=S)c2nc3ccccc3[nH]2)c(C)c1	26	94*	1	72*	4	84*	/
O=C(Nc1cccc(C(=O)O)c1)Nc1ccc2c(c1)OCO2	?	-6	-5	-60	4	/	/
Cn1cc(SCC(=O)NC2CCCCC2)c2ccccc21	5	88*	1	3	-1	6	108*
COc1cccc(-c2nc(C(N)=O)c3[nH]c(=O)n(-c4ccccc4)c3n2)c1OC	-9	88*	1	-7	2	61*	10*
Cc1onc(-c2ccccc2)c1C(=O)N(C)CC(=O)Nc1ccc(F)c(F)c1F	/	7	0	/	-1	/	/
Clc1ccc2[nH]c3c(NCCN4CCOCC4)ncnc3c2c1	-13	80*	-1	-31	2	93*	51*
